From PubChem BioAssay (NCATS) come the findings set out here.

Results filed as inconclusive are left out. Unmarked numbers belong to inactive results. The source made the active and inactive calls. The call rests on the fitted dose curve; in most records, active means well fitted cell-killing curve with a large enough effect; inconclusive means small, poorly fitted or top-dose-only effect, or effect the other way; inactive means no such curve, though single readings can be large or run the other way.
Potency means the concentration at half of the fitted maximal effect.

This test is described as follows: Quantitative High-Throughput drug screen in 47 multiple myeloma cell lines against the NCATS MIPE library collection: SKMM1_PLB cell viability assay (AID 1919863). Further: nearly all actives have a fitted effect of over 35% in size. On viability: series mostly up to about 46 µM. The settings on record: SKMM1 myeloma viability, CellTiter-Glo ATP, 48 h; viability: stronger effect = lower value. The text has this: PI: Beverly A. Mock Ph.D.
Laboratory of Cancer Biology and Genetics,
Center for Cancer Research, National Cancer Institute,
National Institute of Health, Bethesda, Maryland
Drug resistance and disease progression are common in multiple myeloma (MM) patients, underscoring the need for new therapeutic combinations. […] We hypothesized that effective combinations would reduce MYC expression and enhance p16 activity. […] These preclinical data identify potentially useful drug combinations for evaluation in drug-resistant MM and reveal potential mechanisms of combined drug sensitivity.
Described herein is the primary MIPE qHTS used to cherrypick compounds. Validated compounds were then further tested for potential synergistic activiy.
[1] Peat TJ, Gaikwad SM, Dubois W, Gyabaah-Kessie N, Zhang S, Gorjifard S, Phyo Z, Andres M, Hughitt VK, Simpson RM, Miller MA, Girvin AT, Taylor A, Williams D, D'Antonio N, Zhang Y, Rajagopalan A, Flietner E, Wilson K, Zhang X, Shinn P, Klumpp-Thomas C, McKnight C, Itkin Z, Chen L, Kazandijian D, Zhang J, Michalowski AM, Simmons JK, Keats J, Thomas CJ, Mock BA. Drug combinations identified by high-throughput screening promote cell cycle transition and upregulate Smad pathways in myeloma. Cancer Lett. 2023 Aug 1;568:216284. doi: 10.1016/j.canlet.2023.216284. Epub 2023 Jun 24. PMID: 37356470; PMCID: PMC10408729.
SEQUENCE No. (e.g., 1, 2, 3, etc.); […] (e.g., Cells, Incubation, Reagent, etc.); VALUE and DESCRIPTION.
1; Cells; 5 uL; white, solid bottom 1536-well Greiner assay plate.
2; Compounds; 23 nL; Kalypsis pin tool (Wako USA) equipped with a 1536-well pin head to transfer to the assay plates.
3; Incubation; 48 hours; 37C incubation.
4; Reagent;5uL; CellTiter Glo (Promega).
5; Detector; 425V; Luminescence; Viewlux PerkinElmer.
NOTES (numbers refer to Sequence numbers above)
1. The cell-based screening methods employed in this study were like those previously published. Briefly, the corresponding myeloma cell lines were screened in 1,536-well plates with 500 cells, 5-uL per well for inhibition of cell viability (assessed by measuring ATP levels with CellTiterGlo).
2. NCATS MIPE 4.0 library of approved and investigational drugs were added using the Kalypsis pin tool. Wells treated with DMSO only for 100% viability and media only for 0% viability were used as controls.
3. The assay plates were covered and incubated for 48 hours in a 37C, 5% CO2 incubator with controlled humidity.
4. After 48 hours, CellTilter-GloTM luminescent substrate mix (Promega) reagent was added to the assay plate and plates we incubated for 5 min at room temperature.
5. Signal was measured as median relative luminescence units on a ViewLux (PerkinElmer) multiplate reader.
[1] Heske CM, Davis MI, Baumgart JT, Wilson K, Gormally MV, Chen L, Zhang X, Ceribelli M, Duveau DY, Guha R, Ferrer M, Arnaldez FI, Ji J, Tran HL, Zhang Y, Mendoza A, Helman LJ, Thomas CJ. Matrix Screen Identifies Synergistic Combination of PARP Inhibitors and Nicotinamide Phosphoribosyltransferase (NAMPT) Inhibitors in Ewing Sarcoma. Clin Cancer Res. 2017 Dec 1;23(23):7301-7311. doi: 10.1158/1078-0432.CCR-17-1121. Epub 2017 Sep 12. PMID: 28899971; PMCID: PMC6636827.
With `Oc1c(Cl)cc(Cl)c2cccnc12`, the Potency is 18.7 µM (active).
As to `CCN1CCCC1CNC(=O)c1cc(S(N)(=O)=O)ccc1OC` (stereo not given), the viability is 123%.
As for `CCn1cc(C(=O)O)c(=O)c2cc(F)c(N3CCNCC3)nc21`, the viability was 102%.
As to `O=C(O)c1cccnc1`, the viability is 107%.
`N[C@@H](Cc1ccc(O)c(O)c1)C(=O)O`: the Potency was 26.4 µM (active).
Turning to `O=C(O)C1CCCN(CCC=C(c2ccccc2)c2ccccc2)C1` (stereo not given), the viability is 122%.
With `COc1cc(NS(=O)(=O)c2ccc(N)cc2)nc(OC)n1`, the viability is 133%.
Take `NC(=O)c1cccnc1`: the viability is 105%.
`CCn1cc(C(=O)O)c(=O)c2cc(F)c(N3CCN(C)CC3)cc21`: the Potency is 5.26 µM (active).
With `C[C@@H](NCCCc1cccc(C(F)(F)F)c1)c1cccc2ccccc12`, the viability is 110%.
For `Cc1cc(NS(=O)(=O)c2ccc(N)cc2)no1`, the viability is 140%.
For `Cc1cccc(N(C)C(=S)Oc2ccc3ccccc3c2)c1`, the viability is 112%.
In the case of `CC1=C(C(=O)O)N2C(=O)[C@@H](NC(=O)C(N)c3ccccc3)[C@H]2SC1` (stereo not given in full), the viability is 130%.
Regarding `CC(C)(Sc1cc(C(C)(C)C)c(O)c(C(C)(C)C)c1)Sc1cc(C(C)(C)C)c(O)c(C(C)(C)C)c1`, the viability is 149%.
In the case of `CO[C@@]12[C@H](COC(N)=O)C3=C(C(=O)C(C)=C(N)C3=O)N1C[C@@H]1N[C@@H]12`, the Potency is 20.9 µM (active).
The same measure, in the same setting: to `CC(C)C[C@H](NC(=O)[C@H](CCc1ccccc1)NC(=O)CN1CCOCC1)C(=O)N[C@@H](Cc1ccccc1)C(=O)N[C@@H](CC(C)C)C(=O)[C@@]1(C)CO1` belongs 0.0209 µM (active).
In the case of `NCCCC(O)(P(=O)(O)O)P(=O)(O)O`, the viability was 137%.
On the same count and under the same terms, to `O=C(N[C@H](CO)[C@H](O)c1ccc([N+](=O)[O-])cc1)C(Cl)Cl` belongs 115%.
Take `CCN(CC)CCn1c(=O)c(Cc2ccc(OC)cc2)nc2ccccc21`: the viability was 134%.
As to `Nc1nc(F)nc2c1ncn2[C@@H]1O[C@H](CO)[C@@H](O)[C@@H]1O`, the Potency is 0.332 µM (active).
Consider `S=P(N1CC1)(N1CC1)N1CC1`, for which the viability was 142%.
Regarding `CCCN[C@H]1CCc2nc(N)sc2C1`, the viability was 141%.
`O=C(O)c1cn(C2CC2)c2cc(N3CCNCC3)c(F)cc2c1=O`: the viability is 166%.
Still for that read-out and setting: as for `O=C(O)CSCC(=O)NC1CCSC1=O` (stereo not given), the figure is 130%.
As for `CN1CCCC(n2nc(Cc3ccc(Cl)cc3)c3ccccc3c2=O)CC1` (stereo not given), the Potency is 20.9 µM (active).
Regarding `N[C@@H](C(=O)N[C@@H]1C(=O)N2C(C(=O)O)=C(Cl)CS[C@H]12)c1ccccc1`, the viability was 123%.
As for `C[C@]12C=CC(=O)C=C1CC[C@@H]1[C@@H]2C(=O)C[C@@]2(C)[C@H]1CC[C@]2(O)C(=O)CO`, the viability was 141%.
With `O[C@@H](CNC[C@H](O)[C@H]1CCc2cc(F)ccc2O1)[C@@H]1CCc2cc(F)ccc2O1`, the Potency is 18.7 µM (active).
In the case of `Nc1nc(N)nc(-c2cc(Cl)ccc2Cl)n1`, the viability was 131%.
`COC(=O)Nc1nc2ccc(Sc3ccccc3)cc2[nH]1`: the Potency was 3.32 µM (active).
Consider `OCc1ccc(-c2nn(Cc3ccccc3)c3ccccc23)o1`, for which the Potency was 5.9 µM (active).
Same read-out and setting: as for `COc1cc2nc(N3CCCN(C)CC3)nc(NC3CCN(Cc4ccccc4)CC3)c2cc1OC`, the figure is 7.43 µM (active).
For `COc1cc([C@@H]2c3cc4c(cc3[C@H](O)[C@H]3COC(=O)[C@H]23)OCO4)cc(OC)c1OC`, the viability was 65.8%.
`CCCc1nc(C)c2c(=O)[nH]c(-c3cc(S(=O)(=O)N4CCN(CC)CC4)ccc3OCC)nn12`: the Potency is 9.35 µM (active).
Consider `O=S(=O)(c1cccc2cnccc12)N1CCCNCC1`, for which the viability is 125%.
Take `CC(=O)[C@H]1CC[C@H]2[C@@H]3CC=C4C[C@@H](O)CC[C@]4(C)[C@H]3CC[C@]12C`: the viability is 123%.
Turning to `CC(C)Cn1cnc2c(N)nc3ccccc3c21`, the Potency is 14.8 µM (active).
For `CNC(=O)c1cc(Oc2ccc(NC(=O)Nc3ccc(Cl)c(C(F)(F)F)c3)cc2)ccn1`, the Potency is 29.6 µM (active).
Consider `CCOC(=O)[C@H](CCc1ccccc1)N[C@H]1CS[C@H](c2cccs2)CN(CC(=O)O)C1=O`, for which the Potency was 14.8 µM (active).
For the molecule `CC(N)C12CC3CC(CC(C3)C1)C2` (stereo not given), the viability is 118%.
